From PubChem BioAssay come the findings set out here.

Structures are written as SMILES. Measured potencies and affinities stand elsewhere. Calls of active or inactive are those of the source.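 The calls were made as follows: active = primary screen activator hit with a dose response curve and TRPC4 channel activation at any tested dose; inactive = no activation, no dose response, or not a primary hit.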

The experiment deals with Short transient receptor potential channel 4 (Mus musculus) (UniProt Q9QUQ5). Nature of the experiment: calcium entry via TRPC4 opening agents – cell-based, HEK293 TRPC4/mu-opioid, Fluo-4 calcium, dose response (AID 434937). The following applies: HEK293 TRPC4 cells, Fluo-4 calcium fluorescence ratio; series mostly up to 20 µM.
Chain of Short transient receptor potential channel 4 (Mus musculus) (Q9QUQ5 whole entry, looked up): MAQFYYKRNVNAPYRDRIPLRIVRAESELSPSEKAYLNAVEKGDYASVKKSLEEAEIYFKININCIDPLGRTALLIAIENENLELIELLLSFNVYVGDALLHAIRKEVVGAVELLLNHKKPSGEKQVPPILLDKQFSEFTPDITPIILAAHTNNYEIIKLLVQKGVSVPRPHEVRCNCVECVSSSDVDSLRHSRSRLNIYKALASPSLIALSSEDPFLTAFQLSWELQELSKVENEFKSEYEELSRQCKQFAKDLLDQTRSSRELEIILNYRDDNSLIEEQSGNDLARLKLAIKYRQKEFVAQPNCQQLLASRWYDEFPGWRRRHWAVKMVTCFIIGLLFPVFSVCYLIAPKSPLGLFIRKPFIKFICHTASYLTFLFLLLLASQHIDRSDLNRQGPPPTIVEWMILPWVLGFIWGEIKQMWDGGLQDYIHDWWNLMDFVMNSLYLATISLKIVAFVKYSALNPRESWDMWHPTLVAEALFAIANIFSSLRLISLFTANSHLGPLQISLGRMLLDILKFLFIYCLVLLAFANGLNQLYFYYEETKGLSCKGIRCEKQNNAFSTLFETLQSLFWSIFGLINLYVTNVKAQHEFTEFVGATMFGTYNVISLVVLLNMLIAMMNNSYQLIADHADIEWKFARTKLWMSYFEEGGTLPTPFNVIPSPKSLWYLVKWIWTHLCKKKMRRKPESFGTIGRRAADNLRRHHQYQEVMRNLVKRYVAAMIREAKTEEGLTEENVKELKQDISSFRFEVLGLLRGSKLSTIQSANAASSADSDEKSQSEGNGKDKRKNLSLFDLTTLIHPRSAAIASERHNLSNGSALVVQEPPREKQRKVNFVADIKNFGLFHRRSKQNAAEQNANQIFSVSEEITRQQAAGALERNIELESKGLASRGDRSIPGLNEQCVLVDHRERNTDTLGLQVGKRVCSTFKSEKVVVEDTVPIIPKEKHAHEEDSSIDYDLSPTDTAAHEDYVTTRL
In the case of `CN(CCCNC(=O)CCCOc1cc(=O)n(C)c2ccccc12)Cc1ccccc1`, the result was inactive.

`CCOc1ccccc1C(=O)NCCc1cnc[nH]1`: the outcome was inactive.

Turning to `Cc1ccccc1-n1c(=O)c2c(n3cnnc13)-c1ccccc1CC21CCCCC1`, the outcome was inactive.

Consider `CN(C)S(=O)(=O)N1CCC(CCCC2CCN(S(=O)(=O)N(C)C)CC2)CC1`, for which the result was inactive.

Regarding `O=C(Nc1ccnn1C1CCN(Cc2cc3ccccc3[nH]2)CC1)C1CCOC1` (centres undefined), the result was inactive.

For the compound `C=CCOc1ccc(CN(C)Cc2nc3cc(C(F)(F)F)ccc3c(=O)[nH]2)cc1`, the result was inactive.

For `Cc1ccc(C(=O)C[n+]2cccc3cc(C)ccc32)cc1`, the result was inactive.

Take `CN(C)CCCN(C(=O)CCc1ccccc1)c1nc2ccc(F)cc2s1`: the outcome was inactive.

Consider `CC(=O)n1cc([C@@H]2C=C(C(=O)NCc3ccccc3)O[C@H](OCc3ccc(CO)cc3)C2)c2ccccc21`, for which the result was inactive.

As for `O=C(O)CCCN1C(=O)/C(=C\c2ccc(-c3nc4ccccc4s3)o2)SC1=S`, the result was inactive.

On to `CCOCCCn1c(=S)[nH]c2cc(C(=O)NCCCN(CC)CC)ccc2c1=O`, for which the outcome was inactive.

Regarding `O=C(NCc1ccccc1)c1ccc(S(=O)(=O)Nc2cccc(C(F)(F)F)c2)cc1`, the result was inactive.

For `CCOC(=O)C1CCCN(C(=O)CCCn2nnnc2CN2CCOCC2)C1` (centres undefined), the result was inactive.

In the case of `COc1cc(OC)c2c(-c3ccccc3)cc(=O)oc2c1C(CCN1CCCCC1)c1ccc(N(C)C)cc1` (centres undefined), the result was inactive.

Turning to `CCCCCCCCCC[n+]1cccc2c3ccccc3ccc21`, the outcome was inactive.

On to `CC(C)NS(=O)(=O)c1ccc(NC(=O)C(C)Oc2ccc(C(=O)c3ccccc3)cc2)cc1` (centres undefined), for which the result was inactive.

Consider `Cc1ccc(C(=O)NNC(=O)C2CSC3(C)CCC(=O)N23)cc1` (centres undefined), for which the outcome was inactive.

As for `CCCc1nc2oc3c(NCCCN(C)C)ncnc3c2c2c1CCCC2`, the result was inactive.

With `CCc1nc2ccccc2n1Cc1ccccc1F`, the result was inactive.

Turning to `O=C(Cc1ccccc1)Nc1cccc(NC(=O)c2cccs2)c1`, the outcome was inactive.

In the case of `CCCCN(CC)CCCNC(=O)c1cc2cc3ccc(C)cc3nc2o1`, the result was inactive.

`O=C1C=CC(=O)N1CCNc1ncc(C(F)(F)F)cc1Cl`: the result was inactive.

As for `Cc1cc(NC(=O)CSCC(=O)Nc2ccc(Cl)c(C(F)(F)F)c2)no1`, the result was inactive.

With `Cc1ccc2c(c1)C1CN(C)CCC1N2C(=S)NC(=O)c1ccc(Br)cc1` (centres undefined), the outcome was inactive.

`CCc1nc2ccccc2n1Cc1ccc(F)cc1`: the result was inactive.

For the compound `CCN(CC)CCSc1nnc2c3ccccc3n(Cc3ccccc3)c2n1`, the result was inactive.

With `CCN1C2=NCCCN2c2cc(C)c(C)cc21`, the outcome was inactive.

Consider `Cc1cc(C)c2c(=O)n(CC(=O)Nc3cccc(Cl)c3C)sc2n1`, for which the result was inactive.

Regarding `COc1cc(C2(c3ccc(O)c(OC)c3)C(=O)Nc3c(C)cc(Br)cc32)ccc1O`, the result was inactive.

For `COc1ccc(CC2(CO)CCN(C/C=C/c3ccccc3OC)CC2)cc1`, the outcome was inactive.

For the compound `Cc1nn(-c2cc(C(F)(F)F)ccc2Cl)c2nc(C(Cl)(Cl)Cl)[nH]c(=O)c12`, the outcome was inactive.

On to `Cc1ccc(C(=O)O)cc1N=Cc1cc(Br)cc(Br)c1O`, for which the outcome was inactive.

As to `CCOc1ccc(N=CNc2ccc(OCC)cc2)cc1`, the outcome was inactive.

As for `CCN(CC)c1ncnc2sc3c(c12)CCC3`, the outcome was inactive.

As to `COc1ccc(NS(=O)(=O)c2ccc3ccccc3c2)c2ncccc12`, the outcome was inactive.

`CCN1CCN(CCC(=O)Nc2ccccc2OC)CC1`: the outcome was inactive.

For `COc1cc(NC(=O)CSc2ncnc3sc4c(c23)CCC(C)C4)c(C(=O)O)cc1OC` (centres undefined), the result was inactive.

For the compound `Cc1[nH]nc(-c2ccc(O)cc2O)c1-c1nc2ccccc2s1`, the result was inactive.

In the case of `CC1CCC2C(C1)c1sc(=O)[nH]c1SC2(C)C` (centres undefined), the outcome was inactive.
